Compound activity as filed in PubChem.
A selection: hits, their analogues and other compounds. The true share with any hit is near 15%.
TDP1 cell noCPT: qHTS for Inhibitors of human tyrosyl-DNA phosphodiesterase 1 (TDP1): qHTS in cells in absence of CPT | Potency, µM (top dose mostly 46.2 µM), inactives show top-dose activity change, negative = growth inhibition, usual class: inhibitors | 15% of 420,000 active | AID 686978, 2013 | DT40 Tdp1-/- hTDP1 cells, no CPT, ATP luminescence, 48 h; note: nearly all actives have a fitted effect of over 55% in size
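DT40 Tdp1-/-;hTDP1 cells, no CPT (DMSO vehicle only), 400 cells/well; compounds pin-transferred; ≥48 hr, 37 °C; CellTiter-Glo 30 min RT dark, luminescence read.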
TDP1 cell CPT: qHTS for Inhibitors of human tyrosyl-DNA phosphodiesterase 1 (TDP1): qHTS in cells in presence of CPT | chicken DT40 Tdp1-/-;hTDP1 cells + 20 nM CPT, ATP luminescence, 48 h | Potency, µM (top dose mostly 46.2 µM), without a hit: at the top dose activity change, negative = growth inhibition, hits mostly inhibitors | 12% of 420,000 active; note: nearly all actives have a fitted effect of over 55% in size
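Chicken DT40 Tdp1-/- cells stably complemented with human TDP1 were seeded at 400 cells/well in medium containing 20 nM camptothecin, exposed to pin-transferred compounds, and grown at 37 °C for at least 48 hr. Viability was read as ATP luminescence.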
12-LOX inh: Primary qHTS assay for inhibitors of human arachidonate 12S-lipoxygenase (ALOX12): Round 2; Polyunsaturated fatty acid lipoxygenase ALOX12 (Homo sapiens), P18054; purified 12hLO, xylenol orange hydroperoxide absorbance; Potency, µM (top dose mostly 108 µM), without a hit: at the top dose activity change, negative = inhibition, usual class: inhibitors; 1.1% of 580,000 active; AID 1671190, 2021
Target sequence (P18054 whole entry, looked up): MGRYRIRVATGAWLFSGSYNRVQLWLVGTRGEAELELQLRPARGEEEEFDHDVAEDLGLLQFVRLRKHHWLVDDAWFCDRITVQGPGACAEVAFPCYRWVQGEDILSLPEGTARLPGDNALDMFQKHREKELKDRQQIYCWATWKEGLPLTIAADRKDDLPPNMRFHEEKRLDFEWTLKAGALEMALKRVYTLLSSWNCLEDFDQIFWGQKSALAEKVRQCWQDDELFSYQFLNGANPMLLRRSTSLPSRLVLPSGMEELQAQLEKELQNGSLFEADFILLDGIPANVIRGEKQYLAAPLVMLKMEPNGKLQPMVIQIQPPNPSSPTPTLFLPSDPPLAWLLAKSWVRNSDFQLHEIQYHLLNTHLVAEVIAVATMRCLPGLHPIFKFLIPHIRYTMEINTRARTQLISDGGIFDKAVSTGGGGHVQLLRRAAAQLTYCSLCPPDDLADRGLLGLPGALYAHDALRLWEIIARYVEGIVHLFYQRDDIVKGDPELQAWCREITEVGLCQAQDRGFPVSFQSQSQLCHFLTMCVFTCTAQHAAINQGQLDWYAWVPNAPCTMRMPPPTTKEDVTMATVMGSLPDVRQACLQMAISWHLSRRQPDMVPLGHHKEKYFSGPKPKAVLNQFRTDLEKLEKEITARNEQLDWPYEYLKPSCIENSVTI
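Purified human 12hLO at 150 nM in 25 mM Hepes, 0.01% Triton X-100, pH 7.0, preincubated 15 min at room temperature with compound. Reaction started with 40 uM arachidonic acid, 30 min at room temperature. Hydroperoxide measured by Fe-xylenol orange, 573/405 nm absorbance ratio.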
VP16 counter: VP16 counterscreen qHTS for inhibitors of ROR gamma transcriptional activity. 3.5% of 310,000 active. Potency, µM (series often up to 53.6 µM), inactives show at the top dose activity, negative = inhibition, actives largely listed as inhibitors. Drosophila S2 Gal4-VP16 UAS-luciferase, luminescence, 20 h. AID 2546, 2010;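 note: Gal4-VP16 expression switched on by copper sulfate through the metallothionein promoter; nearly all actives have a fitted effect of over 50% in size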
ELG1 repair inh: qHTS screen for small molecules that inhibit ELG1-dependent DNA repair in human embryonic kidney (HEK293T) cells expressing luciferase-tagged ELG1; Potency, µM (series often up to 46.1 µM), for inactives: top-dose activity change, negative = inhibition, most hits filed as inhibitors; HEK293T ELG1-luciferase reporter, luminescence, 16 h; DNA damage induced by 5-fluorouridine; 2.3% of 330,000 active; note: nearly all actives have a fitted effect of over 55% in size
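DMSO vehicle served as the neutral condition. Each well held 2,000 cells given 5-fluorouridine plus compound; after 16 hr at 37 °C/5% CO2, ONE-Glo was added and luciferase measured 30 min later.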
RORg inh: qHTS for inhibitors of ROR gamma transcriptional activity; Nuclear receptor ROR-gamma (Mus musculus), P51450; Drosophila S2 Gal4-RORgamma UAS-luciferase reporter, 20 h; Potency, µM (top dose mostly 53.6 µM), inactives show at the highest dose activity change, negative = inhibition, actives largely listed as inhibitors; 5.4% of 310,000 active; note: nearly all actives have a fitted effect of over 60% in size
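Luciferase reporter read in Schneider cells carrying Gal4-RORγ (mouse) and UAS-Photinus luciferase; cells given compound 1 h before 700 uM copper sulfate induction, then incubated 20 h at ambient temperature.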
* hit, by the source's call; ! = a repeat was not active; [ ] = another dose, or the depositor's remark. Calls come from the whole dose curve; as a rule, active = well fitted curve in the direction sought with a large enough effect; inconclusive = small, poorly fitted or top-dose-only effect, or another doubt; inactive = no such curve, though single readings can be large; an effect the other way counts as inactive or inconclusive. % is set by controls: 0 for no effect and ±100 for the full control effect; potency is the fitted concentration of half-maximal effect.

What do the screens show for `CCCc1ccc(C(=O)/C=C/c2cc(OC)c(OC)c(OC)c2)cc1`?
12-LOX inh: -15%

What do the screens show for `O=C(Nc1ccc(Cl)cc1)c1ccc2c(c1)CCC2`?
12-LOX inh: -4%

What do the screens show for `COc1cccc(C(NC(C)=O)c2ccc3cccnc3c2O)c1` (centres undefined)?
TDP1 cell noCPT: 0.92µM*; TDP1 cell CPT: 0.73µM*; 12-LOX inh: 19%; VP16 counter: 5µM*; ELG1 repair inh: inconclusive; RORg inh: 2.8µM*

How did COC(=O)CCN(Cc1cccc(C)c1)CC(C)C do in these assays?
12-LOX inh: -1%

Results for COc1cccc2c1C(=O)c1c(O)c3c(c(O)c1C2=O)C[C@@](O)(C(=O)CO)C[C@@H]3O[C@H]1C[C@H](N)[C@H](O)[C@H](C)O1 ?
TDP1 cell noCPT: 0.021µM*!; TDP1 cell CPT: 0.21µM*!; 12-LOX inh: inconclusive; VP16 counter: 5.6µM*; ELG1 repair inh: inconclusive; RORg inh: 3.5µM*

What do the screens show for `CN1C[C@H](O)C[C@H]1c1nnc2n1CCN(C(=O)c1ccsc1)CC2`?
12-LOX inh: 42%

How did CC(C)(C)C(=O)NCCCC(=O)NCc1ccccc1 do in these assays?
12-LOX inh: -30%

How did CCCNC(=O)C[C@@H]1C[C@H]2c3cc(NC(=O)c4ccc5c(c4)OCO5)ccc3O[C@H]2[C@@H](CO)O1 do in these assays?
TDP1 cell noCPT: 15µM*; TDP1 cell CPT: 23µM*; 12-LOX inh: 0%

Results for CCc1nc2ccc(C(=O)NCCNC(C)=O)cn2c1N(C)Cc1ccc(OC)cc1 ?
TDP1 cell noCPT: -10%; TDP1 cell CPT: -7%; 12-LOX inh: -28%

What do the screens show for `CC1CCCN(CC(=O)Nc2ccc(S(=O)(=O)N3C(C)CCCC3C)cc2)C1` (centres undefined)?
TDP1 cell noCPT: 16µM*; TDP1 cell CPT: inconclusive; 12-LOX inh: -29%

How did O=C(Cc1n[nH]c(=O)c2ccccc12)OCC(=O)c1ccc(F)cc1 do in these assays?
TDP1 cell noCPT: -6%; TDP1 cell CPT: -1%; 12-LOX inh: 17%; ELG1 repair inh: -4%

Results for CC1(C)N=c2ccc([N+](=O)[O-])c(N)c2=[N+]1[O-] ?
TDP1 cell noCPT: 21µM*; TDP1 cell CPT: 15µM*; 12-LOX inh: -36%; VP16 counter: -20%; ELG1 repair inh: inconclusive; RORg inh: -30%

What do the screens show for `CC(C)CNS(=O)(=O)c1ccc(CCC(=O)N2CCN(c3ccccc3)CC2)cc1`?
TDP1 cell noCPT: inconclusive; TDP1 cell CPT: inconclusive; 12-LOX inh: -3%; VP16 counter: 7%; ELG1 repair inh: inconclusive; RORg inh: 19%

How did Cc1ccc(NC(=O)Cc2ccc(F)cc2)cc1 do in these assays?
TDP1 cell noCPT: -6%; TDP1 cell CPT: inconclusive; 12-LOX inh: -12%; VP16 counter: 18%; ELG1 repair inh: inconclusive; RORg inh: inconclusive

Results for NNC(=O)c1cc2c(N3CCC(Cc4ccccc4)CC3)ncnc2s1 ?
TDP1 cell noCPT: 23µM*; TDP1 cell CPT: 16µM*; 12-LOX inh: -3%; VP16 counter: inconclusive; ELG1 repair inh: 23µM*; RORg inh: 44%

How did O=C(COC(=O)c1ccccn1)Nc1nc(-c2cccc([N+](=O)[O-])c2)cs1 do in these assays?
TDP1 cell noCPT: 18µM*; TDP1 cell CPT: inconclusive; 12-LOX inh: 2%; VP16 counter: 35µM*; ELG1 repair inh: 18%; RORg inh: 13µM*

Results for CCCCCOC(=O)c1[nH]c2c(c1C)C(=O)CC(c1ccco1)C2 (centres undefined) ?
TDP1 cell noCPT: 0.16µM*; TDP1 cell CPT: 0.18µM*; VP16 counter: 0%; ELG1 repair inh: -1%; RORg inh: inconclusive

Results for COc1ccccc1NC(=O)CCc1nc2sc3c(c2c(=O)[nH]1)CCCC3 ?
TDP1 cell noCPT: 2.9µM*; TDP1 cell CPT: 12µM*; 12-LOX inh: inconclusive; ELG1 repair inh: inconclusive

What do the screens show for `CCN(CC)c1ccc2cc(-c3nc(-c4ccccc4)no3)c(=O)oc2c1`?
TDP1 cell noCPT: 5.8µM*; TDP1 cell CPT: inconclusive; 12-LOX inh: 1%

Results for O=C(Nc1cccc(Cl)c1)c1ccc(F)c(S(=O)(=O)NCc2cccs2)c1 ?
TDP1 cell noCPT: inconclusive; TDP1 cell CPT: inconclusive; 12-LOX inh: -16%; VP16 counter: 20µM*; ELG1 repair inh: inconclusive; RORg inh: 15%

Results for CCN1CCOC(=O)C1CC(=O)Nc1cc(Cl)ccc1C (centres undefined) ?
TDP1 cell noCPT: 15µM*; TDP1 cell CPT: 7.3µM*; 12-LOX inh: -20%

What do the screens show for `O=C(COc1ccc2c(=O)c(-c3ccccc3Cl)coc2c1)Nc1ccccc1Cl`?
12-LOX inh: 0%

Results for Nc1nc(=S)[nH]c2n[nH]nc12 ?
TDP1 cell noCPT: 3.5µM*; TDP1 cell CPT: 4.5µM*

What do the screens show for `c1nc(NC2CCNCC2)c2cc(-c3ccc4c(c3)OCO4)ccc2n1`?
TDP1 cell noCPT: 15µM*; TDP1 cell CPT: inconclusive; 12-LOX inh: inconclusive; VP16 counter: -16%; RORg inh: -4%

What do the screens show for `CC(=O)N1CCN2C(=O)N(Cc3ccc(F)cc3)C[C@H]2C1`?
12-LOX inh: 9%[176 µM]

How did COc1ccc(N2CC(C(=O)N3CCC(C(=O)NCc4ccc(C(F)(F)F)cc4)C3)NC2=O)cc1 (centres undefined) do in these assays?
12-LOX inh: 51%

What do the screens show for `c1ccc(CN2CCN(CCOCCOc3ccc4c(c3)CCC4)CC2)cc1`?
TDP1 cell noCPT: 23µM*; TDP1 cell CPT: inconclusive; 12-LOX inh: 50µM*; VP16 counter: -3%; ELG1 repair inh: -1%; RORg inh: 1%
